Source: PMC4336329 (PLoS ONE, 2015)
Screen size: about 310,000 compounds; about 14,000 (4.5%) showed an effect of 50% or more. The effect is printed as a negative number. The full list was thinned out, with strong results kept by preference.

biological target: human ether-à-go-go-related gene (hERG) potassium channel (human, UniProt Q12809); experiment: primary screen, population patch clamp on CHO cells stably expressing hERG; higher = less effect of the substance
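Further: peak tail current of the secondary pulse compared with the same well before compound.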

human ether-à-go-go-related gene (hERG) potassium channel, sequence (Q12809 whole entry, looked up): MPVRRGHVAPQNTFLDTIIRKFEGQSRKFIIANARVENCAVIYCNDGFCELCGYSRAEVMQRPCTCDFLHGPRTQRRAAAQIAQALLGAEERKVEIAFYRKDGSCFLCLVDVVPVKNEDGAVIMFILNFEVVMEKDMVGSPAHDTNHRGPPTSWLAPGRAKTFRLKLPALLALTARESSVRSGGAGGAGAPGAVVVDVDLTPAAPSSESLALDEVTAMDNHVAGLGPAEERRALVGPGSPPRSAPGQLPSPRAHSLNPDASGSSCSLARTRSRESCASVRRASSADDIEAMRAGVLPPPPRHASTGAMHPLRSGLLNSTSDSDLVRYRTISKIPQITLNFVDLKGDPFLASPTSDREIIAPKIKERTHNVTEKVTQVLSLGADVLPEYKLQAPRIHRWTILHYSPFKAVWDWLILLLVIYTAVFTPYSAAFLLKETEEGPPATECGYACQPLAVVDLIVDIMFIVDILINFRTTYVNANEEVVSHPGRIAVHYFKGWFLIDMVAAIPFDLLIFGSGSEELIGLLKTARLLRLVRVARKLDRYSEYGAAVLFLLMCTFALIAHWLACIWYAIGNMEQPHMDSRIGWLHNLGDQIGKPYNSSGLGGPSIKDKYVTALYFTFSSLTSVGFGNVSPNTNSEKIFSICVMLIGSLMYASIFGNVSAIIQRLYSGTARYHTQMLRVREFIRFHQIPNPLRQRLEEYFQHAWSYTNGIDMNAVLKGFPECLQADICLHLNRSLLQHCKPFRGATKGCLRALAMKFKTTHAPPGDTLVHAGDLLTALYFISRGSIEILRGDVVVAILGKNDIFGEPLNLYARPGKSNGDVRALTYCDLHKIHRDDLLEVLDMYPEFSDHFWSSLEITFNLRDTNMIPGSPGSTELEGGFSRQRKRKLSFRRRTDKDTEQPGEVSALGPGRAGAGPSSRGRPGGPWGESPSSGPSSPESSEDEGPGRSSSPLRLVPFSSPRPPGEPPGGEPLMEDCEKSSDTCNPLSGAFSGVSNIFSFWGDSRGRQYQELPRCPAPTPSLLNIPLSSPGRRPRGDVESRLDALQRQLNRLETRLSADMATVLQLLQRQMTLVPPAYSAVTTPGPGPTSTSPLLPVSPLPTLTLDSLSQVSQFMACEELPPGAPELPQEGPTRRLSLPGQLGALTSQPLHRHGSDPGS

Compound | hERG current change (%, negative = inhibition) at 10uM [%]
O=C(Nc1cccc(-c2cccc(F)c2)c1)C1CCN(Cc2ccc(CO)o2)CC1 | -70.3
CCCN1CCN(CCCNC(=O)C2CCCN(c3nc4ccc(OCC)cc4s3)C2)CC1 (stereo not drawn) | -56.7
CCCCn1c(N)c(C(=O)NCCN2CCOCC2)c2nc3ccccc3nc21 | -64.1
CC(C)Sc1nc(N2CCOCC2)c2c(c1C#N)CC(C)(C)SC2 | 5.69
CC(C)CCn1cnc2c(oc3nc4c(cc32)CCCC4)c1=O | -16.6
CC(=O)Nc1ccc(OCC(O)CN2C(C)CCCC2C)cc1.Cl (stereo not drawn) | 19.1
COc1ccc(NC(=S)N2CCC(C(=O)c3ccc(OC)cc3)CC2)cc1 | -45.4
COc1ccc2cc(-c3[nH]ncc3CNCCn3nc(C)cc3C)ccc2c1 | -63.2
CCN(CC)S(=O)(=O)c1ccc(F)c(C(=O)NCCCN2CCOCC2)c1 | -11.7
Cc1nn(-c2ccccc2)c(N2CCCCC2)c1/C=N/NC(=O)c1ccncc1 | 7.3
O=C(CN1CCC(n2nnc3cc(C(F)(F)F)ccc32)CC1)Nc1ccc2c(c1)CCC2 | 1.83
Cc1ccc(S(=O)(=O)N(CCC(=O)O)c2ccccc2)cc1 | -10.5
Cc1ccc(C2=NN(CCC(=O)NCCC(C)C)C(=O)CC2)cc1 | -24.5
CCOCCCNC(=O)c1cc2cc3cc(OC)ccc3nc2o1 | -7.74
CCc1cc(=O)oc2cc(C)cc(OC(C)C(=O)NC3CCN(Cc4ccccc4)CC3)c12 (stereo not drawn) | -32.8
CCOC(=O)c1c(CS(=O)(=O)c2ccccc2)n(C)c2cc(Br)c(O)cc12 | 5.4
O=C(CCNC(=O)c1ccc(Cl)cc1)Nc1cccc(S(=O)(=O)N2CCCCC2)c1 | -46
COc1ccc(N2CCN(C(=O)c3ccccc3)CC2)c([N+](=O)[O-])c1 | -67.7
C#CCN1C(=O)C(O)(CC(=O)/C=C/C=C/c2ccccc2)c2ccccc21 (stereo not drawn) | 21.6
CCS(=O)(=O)N1CCC(C(=O)c2ccc(Cl)cc2)CC1 | -47.3
CCOc1ccc(Cn2c(C)nc([N+](=O)[O-])c2SCC(O)CCl)cc1[N+](=O)[O-] (stereo not drawn) | -68.2

Compound | hERG current change (%, negative = inhibition) at 10uM [%]
COc1ccccc1/C=C\C=N\NC(=O)CCn1nnc2ccccc21 | -3.44
Cc1cccc(CN2CCN(CC(=O)NCc3ccc(F)cc3)C2=O)c1 | -13.6
COc1ccc(N=C2SC(C(=O)N3CCN(c4ccccc4)CC3)CC(=O)N2C)cc1 (stereo not drawn) | -13
COc1ccc(NC(=O)CN2CCN(Cc3ccc4c(c3)OCO4)CC2)cc1OC.O=C(O)C(=O)O | -17.4
NS(=O)(=O)c1ccc(NC(=O)CN2CCCN(S(=O)(=O)c3ccc(F)cc3)CC2)cc1 | -17.9
Cc1ccc(C(=O)c2ccc(N3CCN(C)CC3)c([N+](=O)[O-])c2)cc1 | -68.8
Cc1ccc2[nH]c(=O)c(CN(Cc3ccc4c(c3)OCO4)Cc3nnnn3C3CCCC3)cc2c1 | 4.66
CNC(=O)c1c(NC(=O)c2ccc(S(=O)(=O)N3CC(C)OC(C)C3)cc2)sc2c1CCN(C(C)C)C2 (stereo not drawn) | -26.9
CCOC(=O)C1(CCCc2ccccc2)CCN(S(=O)(=O)N(C)C)CC1 | -4.73
O=C(NCc1ccc2c(c1)CCO2)Nc1cccc(C(F)(F)F)c1 | 12.6
Cc1ccc(NC(=O)COC(=O)CCc2c[nH]c3ccccc23)cc1[N+](=O)[O-] | 10.4
Cc1c(Cl)c([N+](=O)[O-])nn1CC(=O)Nc1ccc2c(c1)OCO2 | 18.4
Cc1cccc(-c2nsc(SCC(=O)Nc3cc(C)on3)n2)c1 | 16.1
O=C(CSc1ccc2nnc(-c3ccccn3)n2n1)N1CCN(c2ccccc2)CC1 | -86.7
CN(C)CCN1C(=O)c2oc3ccc(F)cc3c(=O)c2C1c1ccncc1 (stereo not drawn) | -2
CN1CCN(S(=O)(=O)c2cccc(C(=O)Nc3sccc3C#N)c2)CC1 | -5.03
O=c1c2ccccc2[nH]c(=S)n1CCN1CCN(Cc2ccccc2)CC1 | -19.8
O=C(NNC(=O)c1ccccc1F)c1ccc(-n2cncn2)c([N+](=O)[O-])c1 | 7.74
COc1ccc(Cc2c(O)nc(SCC(=O)NC34CC5CC(CC(C5)C3)C4)[nH]c2=O)cc1 | 4.4
C=CCn1c(C2CC(=O)N(c3ccc(C)cc3)C2)nc2ccccc21 (stereo not drawn) | -58.4
COC(=O)c1ccc(Cn2nnc3c(=O)[nH]c(C4CCN(S(=O)(=O)c5ccc(F)cc5)CC4)nc32)cc1 | -70.3
